The text below walks through data of PubChem BioAssay (NCATS).

The nature of test [1]: qHTS for Inhibitors of the Functional Ribonucleoprotein Complex (vRNP) of Lassa (LASV) Arenavirus: LASV Primary Screen - GLuc reporter signal (AID 1347082; calls by dose curve; tested in HEK293 reporter line; note: series mostly up to about 57 µM; nearly all actives have a fitted effect of over 60% in size).
A short description of test [2]: qHTS for Inhibitors of the Functional Ribonucleoprotein Complex (vRNP) of Lassa (LASV) Arenavirus: Viability assay - alamar blue signal for LASV Primary Screen (AID 1347083; calls by dose curve; tested in HEK293 reporter line; note: nearly all actives have a fitted effect of over 80% in size; note: potency is the fitted concentration of half-maximal effect). A general note: In qHTS, concentration-response curves come from the screen itself.
The nature of test [3]: qHTS for Inhibitors of the Functional Ribonucleoprotein Complex (vRNP) of Lymphocytic Choriomeningitis Arenaviruses (LCMV): Viability assay - alamar blue signal for LCMV Primary Screen (AID 1347085; calls by dose curve; tested in HEK293 reporter line; note: nearly all actives have a fitted effect of over 80% in size; note: potency is the fitted concentration of half-maximal effect).
Test [4] addresses Nucleoprotein (Lymphocytic choriomeningitis virus (strain Armstrong)) (UniProt P09992). Description: qHTS for Inhibitors of the Functional Ribonucleoprotein Complex (vRNP) of Lymphocytic Choriomeningitis Arenaviruses (LCMV): LCMV Primary Screen - GLuc reporter signal (AID 1347086; calls by dose curve; note: series mostly up to about 57 µM; nearly all actives have a fitted effect of over 70% in size).
Test [5] is described as follows: qHTS of pediatric cancer cell lines to identify multiple opportunities for drug repurposing: Primary screen for TC32 cells (AID 1347089). Note: nearly all actives have a fitted effect of over 60% in size. Put shortly:
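TC32 cells, 500-1,000/well in growth medium, compound-treated 48 h at 37 °C; viability from CellTiter-Glo luminescence. Primary screen: MIPE 11-point (0.78 nM–46 µM final), NPC 8-point (0.59 nM–46 µM final); confirmatory at 11-point dilutions.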

Test [6] in a line: qHTS of pediatric cancer cell lines to identify multiple opportunities for drug repurposing: Primary screen for DAOY cells (AID 1347090). Note: series mostly up to about 46 µM; nearly all actives have a fitted effect of over 55% in size. The gist of the method: (§1)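 Cell viability, CellTiter-Glo luminescence; 500-1,000 cells/well, 8- or 11-point titration, 48 h compound exposure at 37 degrees C, 5% CO2. Controls: DMSO neutral, bortezomib 2.3 µM final as positive.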
Test [7] is described as follows: qHTS of pediatric cancer cell lines to identify multiple opportunities for drug repurposing: Primary screen for SJ-GBM2 cells (AID 1347091). The gist of the method:
as §1

Test [8] in a line: qHTS of pediatric cancer cell lines to identify multiple opportunities for drug repurposing: Primary screen for A673 cells (AID 1347092). Note: nearly all actives have a fitted effect of over 45% in size. Put shortly: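 A673 cells (500-1,000 cells/well) were treated 48 hours at 37 degrees C with compounds at 11-point (0.78 nM to 46 µM) or 8-point (0.59 nM to 46 µM) dilutions. Viability read by CellTiter-Glo luminescence; concentration-response curves fitted.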

Test [9] is described as follows: qHTS of pediatric cancer cell lines to identify multiple opportunities for drug repurposing: Primary screen for BT-37 cells (AID 1347094). Note: series mostly up to about 57 µM. The gist of the method:
(§2)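 Plated cells (500-1,000 per well, growth media) were allowed to settle for 5 hours, treated with compound dilutions for 48 hours, then lysed with CellTiter-Glo for 15 min at room temperature before luminescence reading.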

Test [10] is described as follows: qHTS of pediatric cancer cell lines to identify multiple opportunities for drug repurposing: Primary screen for NB-EBc1 cells (AID 1347095). Put shortly:
as §2

Test [11] in a line: qHTS of pediatric cancer cell lines to identify multiple opportunities for drug repurposing: Primary screen for U-2 OS cells (AID 1347096). Note: nearly all actives have a fitted effect of over 50% in size. Put shortly: (§3)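 Cells (500-1,000/well) rested 5 h, then received compounds for 48 h; metabolically active cells were measured by CellTiter-Glo luminescence. Final concentrations spanned up to 46 µM (MIPE, 11-point) or 0.59 nM-46 µM (NPC, 8-point) in primary screens, 11-point in follow-ups.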

Test [12] can be described thus: qHTS of pediatric cancer cell lines to identify multiple opportunities for drug repurposing: Primary screen for NB1643 cells (AID 1347099). Note: nearly all actives have a fitted effect of over 50% in size. Note: potency is the fitted concentration of half-maximal effect. Put shortly:
as §2

Test [13] can be described thus: qHTS of pediatric cancer cell lines to identify multiple opportunities for drug repurposing: Primary screen for LAN-5 cells (AID 1347100). Put shortly: as §3
Test [14] is described as follows: qHTS of pediatric cancer cell lines to identify multiple opportunities for drug repurposing: Primary screen for BT-12 cells (AID 1347101). Note: nearly all actives have a fitted effect of over 25% in size. The gist of the method:
as §3

A short description of test [15]: qHTS of pediatric cancer cell lines to identify multiple opportunities for drug repurposing: Primary screen for OHS-50 cells (AID 1347103). Note: nearly all actives have a fitted effect of over 40% in size. Put shortly: as §3
A short description of test [16]: qHTS of pediatric cancer cell lines to identify multiple opportunities for drug repurposing: Primary screen for SK-N-MC cells (AID 1347093). Note: potency is the fitted concentration of half-maximal effect. The gist of the method: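 Metabolically active cells were quantified by ATP-dependent luminescence (CellTiter-Glo, 15 min at room temperature) following 48 h treatment. Cells had been plated at 500-1,000 per well and settled for 5 h beforehand.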

Test [17] is described as follows: qHTS of pediatric cancer cell lines to identify multiple opportunities for drug repurposing: Primary screen for SK-N-SH cells (AID 1347098). Note: nearly all actives have a fitted effect of over 65% in size. Put shortly:
as §3

Test [18] in a line: qHTS of pediatric cancer cell lines to identify multiple opportunities for drug repurposing: Primary screen for Saos-2 cells (AID 1347097). Note: nearly all actives have a fitted effect of over 40% in size. Note: potency is the fitted concentration of half-maximal effect. The gist of the method:
as §2

Test [19] in a line: qHTS of pediatric cancer cell lines to identify multiple opportunities for drug repurposing: Primary screen for Rh18 cells (AID 1347102). Note: nearly all actives have a fitted effect of over 65% in size. The gist of the method:
as §3

Records with an inconclusive call do not appear. The source made the active and inactive calls. Unless noted, calls come from the whole dose curve; as a rule, active = well fitted curve in the direction sought with a large enough effect; inconclusive = small, poorly fitted or top-dose-only effect, or another doubt; inactive = no such curve, though single readings can be large; an effect the other way counts as inactive or inconclusive.

Sequence of Nucleoprotein (Lymphocytic choriomeningitis virus (strain Armstrong)) (P09992 whole entry, looked up): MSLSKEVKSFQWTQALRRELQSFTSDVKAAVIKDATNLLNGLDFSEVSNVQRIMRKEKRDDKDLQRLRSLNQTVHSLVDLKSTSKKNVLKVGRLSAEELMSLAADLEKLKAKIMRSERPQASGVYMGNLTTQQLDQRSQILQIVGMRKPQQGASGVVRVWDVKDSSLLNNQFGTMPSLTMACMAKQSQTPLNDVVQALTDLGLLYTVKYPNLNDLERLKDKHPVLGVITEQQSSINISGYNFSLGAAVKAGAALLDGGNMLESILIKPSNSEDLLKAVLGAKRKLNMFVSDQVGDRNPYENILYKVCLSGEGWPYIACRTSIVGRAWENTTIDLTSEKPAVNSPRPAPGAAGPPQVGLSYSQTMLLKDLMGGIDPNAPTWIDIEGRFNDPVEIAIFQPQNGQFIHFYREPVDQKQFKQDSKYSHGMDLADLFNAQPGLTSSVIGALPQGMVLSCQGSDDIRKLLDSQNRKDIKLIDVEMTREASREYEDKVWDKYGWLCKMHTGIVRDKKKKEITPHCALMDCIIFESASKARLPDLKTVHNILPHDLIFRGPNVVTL

As to `CC(=CCCC1=CCC(C2=CC(=O)OC2O)OC1O)CCC1=C(C)CCCC1(C)C` (centres undefined), the Potency entry in test [1], in test [2], in [3], in test [4], in test [5] and in test [6] was “inactive” throughout. The Potency result in test [7], in test [8], in [9], in test [10], in test [11] and in test [12] was “inactive” in each case. Further, the Potency result in test [13], in [14] and in test [15] was “inactive” throughout.

On to `O=C(Oc1ccc([N+](=O)[O-])cc1)N1CCC(C(O)(c2ccc3c(c2)OCO3)c2ccc3c(c2)OCO3)CC1`, for which the Potency result in test [1], in test [4], in test [5], in test [6], in [7] and in test [10] was “inactive” in each case. Besides, the Potency result in test [11], in test [17], in test [13] and in test [14] was “inactive” throughout. The Potency in [2] is 24.3 µM (active); in [3], 3.06 µM (active); in [16], 16.6 µM (active).

As to `C[C@@H]1CC[C@H]2[C@@H](C)C(=O)O[C@@H]3O[C@@]4(C)CC[C@H]1[C@]32OO4`, the Potency entry in [1], in [2], in test [3], in test [4], in [5] and in test [7] was “inactive” in each case. The Potency result in test [8], in test [11], in [18], in test [17], in test [12] and in [13] was “inactive” throughout. The Potency entry in test [19] was “inactive”. Besides, the Potency in test [16] is 11.8 µM (active).

Regarding `C=C1C[C@H]2[C@H]3CCC(=O)[C@@]3(C)CC[C@@H]2[C@@]2(C)C=CC(=O)C=C12`, the Potency entry in test [1], in test [2], in [3], in [4], in test [5] and in [6] was “inactive” throughout. Also, the Potency result in test [7], in test [10], in test [17], in [13] and in test [19] was “inactive” throughout.

For the compound `C#C[C@]1(O)C=C[C@@H]2[C@@H]3CCC4=CC(=O)CC[C@@H]4[C@H]3CC[C@@]21CC`, the Potency result in test [1], in [2], in [3], in test [4], in test [5] and in test [6] was “inactive” throughout. For the same compound, the Potency result in test [7], in test [8], in test [9], in test [11], in [18] and in test [17] was “inactive” throughout. For the same compound, the Potency entry in [13], in test [19] and in [15] was “inactive” in each case. Also, the Potency in test [12] was 8.33 µM (active).

Turning to `O=C(Nc1ccccc1-c1ccc(Cl)cc1)c1cccnc1Cl`, the Potency entry in test [1], in test [2], in test [3], in [4], in test [5] and in test [6] was “inactive” in each case. Further, the Potency entry in [7], in [8], in [16], in test [9], in [11] and in [18] was “inactive” throughout. The Potency result in test [17], in [12], in test [13], in test [14] and in test [19] was “inactive” throughout.

Consider `CN(C)[C@@H]1C(=O)C(C(N)=O)=C(O)[C@@]2(O)C(=O)C3=C(O)c4c(O)cccc4[C@@](C)(O)[C@H]3[C@H](O)[C@@H]12`, for which the Potency entry in test [1], in test [2], in test [3], in test [4], in test [5] and in [6] was “inactive” in each case. In addition, the Potency entry in [7], in test [8], in test [16], in test [9], in test [10] and in test [12] was “inactive” throughout. In addition, the Potency entry in [13], in test [14], in test [19] and in test [15] was “inactive” throughout.

As to `C[C@]12CC[C@@H]3[C@@H](CCC4=CC(=O)CC[C@@H]43)[C@@H]1CC[C@@H]2OC(=O)CCc1ccccc1`, the Potency result in test [1], in [2], in test [3], in test [4], in test [5] and in test [6] was “inactive” in each case. The Potency entry in [7], in test [16], in test [9], in [10], in test [14] and in test [19] was “inactive” throughout. The Potency entry in [15] was “inactive”. Further, the Potency in test [18] is 18.7 µM (active).

For `O=[N+]([O-])c1c(Cl)c(Cl)cc(Cl)c1Cl`, the Potency result in [1], in test [2], in test [3], in [4], in [5] and in [6] was “inactive” each time. For the same compound, the Potency result in test [7], in test [8], in test [9], in [10], in test [11] and in [18] was “inactive” each time. In addition, the Potency result in test [17], in [12], in test [13], in [14], in [19] and in test [15] was “inactive” each time.
